Assay outcomes deposited in PubChem BioAssay by National Center for Advancing Translational Sciences (NCATS).
Only a selection was taken, and hits are over-represented in it overall.
TbPYK inhibitor – blocks Trypanosoma brucei pyruvate kinase; 410,000 compounds, 0.12% hits; Potency, µM (titrated, usually from 76.8 µM), hits mostly inhibitors; TbPYK enzyme, Kinase-Glo Plus ATP luminescence, 45 min; also: nearly all actives have a fitted effect of over 50% in size
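Assay buffer: 50 mM TEA pH 7.2, 100 mM KCl, 10 mM MgCl2, 0.05% BSA, 0.01% Tween-20. Pyruvate kinase from T. brucei plus substrate met compound, then ADP (130 uM final). Luminescence was read post 45 min RT.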
CHX counter – counter-screen for Shiga toxin inhibitors: cycloheximide protein synthesis inhibition; cell reporter, cycloheximide protein synthesis inhibition counterscreen; max response, %; 300,000 compounds, 12% hits; AID 2314; in the data active = max response mostly above about 13%, no sharp cut-off; inactive = mostly below about 14%; also: read at 38.3 µM for the half of the compounds with a filed dose
Sm TGR block – S. mansoni TGR enzyme inhibition. Q962Y6. purified TGR, DTNB reduction, TNB absorbance 405 nm. Potency, µM (doses to about 114 µM), most hits filed as inhibitors. 360,000 compounds, 3% hits. AID 485364; also: nearly all actives have a fitted effect of over 60% in size
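Kinetic colorimetric format: TGR-catalysed, NADPH-driven DTNB reduction monitored via TNB absorbance. Enzyme dispensed at 20 nM; compound exposure 15 min at room temperature before reaction start.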
Giardia FBPA inh – inhibitors of Giardia lamblia fructose-1,6-bisphosphate aldolase; A8B2U2; purified Giardia FBPA; Potency, µM (highest dose often 59.6 µM), actives largely listed as inhibitors; 290,000 compounds, 0.71% hits; also: nearly all actives have a fitted effect of over 55% in size
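40 nM FBPA preincubated 10 min at RT with compound (up to 57.5 uM final), then substrate plus GAPDH/TPI/NAD/arsenate coupling and diaphorase/resazurin added. Fluorescence read after 20 min at RT, 525/598 nm.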
Shiga toxin inh – Shiga toxin inhibition; Vero cells, Shiga toxin protein synthesis inhibition reporter; inhibition, % at 38.7 µM; 290,000 compounds, 9.2% hits; AID 2315; in the data active = inhibition mostly above about 28%, no sharp cut-off; inactive = mostly below about 43%
LmPK inh – LmPK (Leishmania mexicana) enzyme inhibition; 290,000 compounds, 0.37% hits; Potency, µM (doses to about 57.5 µM), hits mostly inhibitors; Q27686; purified LmPK, Kinase-Glo ATP luminescence, 1 h
Target sequence (Q27686 whole entry, looked up): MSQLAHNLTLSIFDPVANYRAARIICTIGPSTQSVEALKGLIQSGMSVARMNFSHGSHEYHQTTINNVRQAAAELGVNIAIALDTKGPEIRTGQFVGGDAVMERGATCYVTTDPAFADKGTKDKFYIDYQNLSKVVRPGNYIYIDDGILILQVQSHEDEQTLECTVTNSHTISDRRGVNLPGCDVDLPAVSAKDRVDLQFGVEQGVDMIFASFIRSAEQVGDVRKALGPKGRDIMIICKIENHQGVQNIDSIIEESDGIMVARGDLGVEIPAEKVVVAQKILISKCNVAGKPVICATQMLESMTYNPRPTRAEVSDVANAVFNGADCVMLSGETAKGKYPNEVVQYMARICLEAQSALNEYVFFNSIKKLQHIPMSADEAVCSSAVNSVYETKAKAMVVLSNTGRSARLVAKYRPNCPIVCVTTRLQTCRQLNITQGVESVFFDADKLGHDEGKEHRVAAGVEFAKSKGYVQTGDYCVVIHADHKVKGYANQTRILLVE
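Screened at intermediate enzyme activity to detect both inhibitors and activators: LmPK at 0.1 nM, with a 0.5 nM enzyme column as activation reference. PEP 0.5 mM, ADP 0.1 mM; ATP detected by luminescence after 1 h.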
Numbers stand for hits; n = inactive; u = inconclusive; x = no result given; ! = not confirmed by another sample; [ ] = dose if it differs, or a comment. Unless noted, calls follow the shape of the dose curve; as a rule, active = well fitted curve in the direction sought with a large enough effect; inconclusive = small, poorly fitted or top-dose-only effect, or another doubt; inactive = no such curve, though single readings can be large; an effect the other way counts as inactive or inconclusive.

SMILES	TbPYK inhibitor	CHX counter	Sm TGR block	Giardia FBPA inh	Shiga toxin inh	LmPK inh
CC1=C(C(=O)Nc2ccc(C)cc2C)C(c2ccccc2)n2ncc(C(=O)Nc3ccccc3)c2N1 (configuration not stated)	n	x	n	x	x	x
CCOc1ccc2nc(N3CCCC(C(=O)NCC4CCCO4)C3)sc2c1 (configuration not stated)	n	45	n	n	75	n
CCNC(=O)O/N=C1\CCCCC1c1ccc([N+](=O)[O-])cc1[N+](=O)[O-] (configuration not stated)	n	n	12.6µM	u	n	n
Cc1ccc(Oc2ccc(NS(=O)(=O)c3cccc(C(=O)O)c3)cc2)cc1	n	x	x	x	x	x
O=C(CC(=O)Nc1ccccc1)Nc1ccccc1	n	x	x	x	x	x
COCCn1c(=O)cnc2cnc(Nc3cccc(OC)c3)nc21	x	x	x	n	x	x
Cc1ccc(OCCC(=O)NNC(=O)c2ccccc2F)cc1	n	x	n	x	x	x
COC(=O)C1=C(C)N(c2ccc(OC)cc2)C(=O)/C1=C\c1cccs1	n	n	n	n	n	n
CCOC(=O)c1nn(-c2ccc3ccccc3c2)cc1O	n	39	n	n	108	n
O=C1CC(N2CCCc3ccccc32)C(=O)N1c1ccccc1 (configuration not stated)	n	n	25µM	n	n	n
CNC(=S)N/N=C(\C)c1ccc2c(c1)OCO2	n	n	u	u	n	n
O=C(c1ccc(COc2ccc(F)cc2)o1)n1cccn1	n	n	n	n	n	n
CN(CCN1CCc2ccccc2C1)Cc1nc(-c2ccc3c(c2)OCO3)no1	n	n	u	n	n	n
CCOc1ccc2nc(N3CCC(C(=O)Nc4ccccc4CC)CC3)sc2c1	n	x	n	x	x	x
COc1ccc(CCNC(=O)c2cc(-c3ccccc3OC)on2)cc1OC	n	n	n	n	n	n
O=C(CC(c1ccccc1)C1CCCCC1=O)c1ccco1 (configuration not stated)	n	37.7	u	n	62.9	n
O=C(NC(Cc1ccccc1)c1nc2ccccc2[nH]1)c1ccc(Cl)c([N+](=O)[O-])c1 (configuration not stated)	n	n	n	n	n	n
COc1ccc(Nc2nc(OC)nc(OC)n2)cc1	n	n	n	n	n	n
COc1cc(CCNC2=CC(=O)c3ncccc3C2=O)ccc1O	n	x	x	x	x	x
CCOc1ccc(-c2nc(-c3cccnc3)no2)cc1OCC	n	12.2	n	n	n	n
Cn1ccc(C(=O)N/N=C/c2cccnc2)n1	n	18.3	n	n	44.9	n
Nc1ncnc(N)c1NC(=O)c1cc(Cl)c(OCc2ccccc2)c(Cl)c1	n	x	x	x	x	x
CN(C(=O)c1ccc(NC(=O)Cc2cccc(NC(=O)C3CCN(C(=O)C4CC4)CC3)c2)cc1)C1CC1	n	x	x	x	x	x
N#C/C(=C\c1cn(Cc2cccc(F)c2)c2ccccc12)C(=O)NCc1ccco1	n	24.6	n	n	27.8	n
CC(=O)c1cccc(NS(C)(=O)=O)c1	n	n	n	n	n	n
SMILES	TbPYK inhibitor	CHX counter	Sm TGR block	Giardia FBPA inh	Shiga toxin inh	LmPK inh
CCOC(=O)N1CCc2c(sc3c2c(=O)n(CCc2ccccc2)c(=O)n3CC(=O)Nc2ccccc2C)C1	n	x	n	x	x	x
N#CCSc1nnc(-c2sc3ccccc3c2Cl)o1	n	42.1	n	n	n	n
O=C(Nc1cccc([N+](=O)[O-])c1)Nc1cccs1	n	32	n	n	n	n
CN1CCN(C(=O)c2ccc(-c3cccs3)s2)CC1	n	42	n	n	55	n
Cc1ccc(NC(=O)/C(C#N)=C/c2ccccc2C(F)(F)F)cc1	n	26.6	n	n	n	n
CC(C)Cc1nnc(NS(=O)(=O)c2ccc([N+](=O)[O-])cc2)s1	n	n	u	n	x	n
S=c1[nH]nc(-c2cccc3ccccc23)n1-c1cccnc1	u	n	n	n	n	12.6µM
Cc1nnc(C)n1/N=C/c1cccnc1	n	n	n	n	n	n
CC(C)Nc1nc(C#N)nc(Nc2ccccc2)n1	x	x	x	n	x	x
CCOc1ccc(CNC(=O)C(=O)c2cn(CC(=O)N3CCOCC3)c3ccccc23)cc1OC	n	10.1	n	x	n	n
O=C1CCC/C(=N/Nc2ccc(Cl)cc2)C1	n	29	13µM	u	67	n
O=C(CN1C(=O)c2ccccc2C1=O)NCc1ccccn1	n	n	n	n	n	n
CC1(C)CC(=O)c2sc(NC(=O)C(C)(C)C)nc2C1	n	40.2	n	n	92.1	n
C=C[C@@]1(C)CC(=O)[C@@]2(O)[C@@]3(C)[C@@H](O)CCC(C)(C)[C@@H]3[C@H](OC(=O)CCN(C)C)[C@H](OC(C)=O)[C@@]2(C)O1	x	x	x	n	x	x
O=C(NCc1ccccc1)/C(=N\O)c1ccccc1	n	21	n	n	54	n
CCCCOc1ccc(SCCCN2CCOCC2)cc1	n	x	x	x	x	x
O=C(CCCC(=O)c1ccccc1)NCCc1ccccc1	n	n	n	n	n	n
COc1cccc(CNC(=O)CCc2c(C)c3cc4c(C)c(C)oc4cc3oc2=O)c1	n	x	n	x	x	x
Cc1ccc(-c2nn(-c3ccc(F)cc3)cc2C(=O)NCCCN2CCCC2=O)cc1	n	x	n	x	x	x
O=C(Nc1cccc(-c2nc3ncccc3o2)c1)c1cc2ccccc2o1	n	22	n	n	85	n
O=C(O)c1ccccc1-c1csc(-c2ccccc2)n1	n	23	x	n	79	n
Oc1ccc2ccccc2c1C=NNc1ccccn1	n	x	x	x	x	x
CCOC(=O)/C(C#N)=C1/C=CN(c2ccc(C)cc2)C=N1	n	29.5	n	n	64.1	n
C#CC(=O)N(c1cccc(OC)c1)C(C(=O)NC1CCCC1)c1cccs1 (configuration not stated)	n	n	7.94µM	n	n	n
Cc1c(C(=O)OCC(C)(C)CN(C)C)oc2ccccc12	n	44	n	n	87	n
O=C(N/N=C/c1ccc[nH]1)c1ccncc1	n	n	n	n	n	n
CCN(CC)C(=O)c1ccc(COc2ccc(Cl)c(C)c2)o1	n	30	n	n	x	n
